Consider 13 molecules from PubChem BioAssay (NCI).

Molecules are shown by their SMILES. About 83,000 compounds went through this panel and 20% of them were active in at least one assay; those are over-represented in the sample as a whole.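 Growth was measured after 48 h exposure to one concentration of compound in 96-well plates. Values under 10 count as active.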 Values without a mark were called inactive. Activity calls are given as the source filed them.

One test concerns SF-539 CNS. The test can be described thus: NCI-60 one-dose screen, 48 h (100 = growth as untreated, 0 = no growth, -100 = all killed). The settings on record: 10 µM unless noted.
Regarding `COc1cccc(/C=C2\SC(=Nc3ccc(NC(C)=O)cc3)NC2=O)c1OC`, the growth was 94.4%.

In the case of `C=CCSSc1ncnc2c1ncn2C1OC(CO)C(O)C1O` (stereo not drawn), the growth is 19.9%. For the molecule `Cc1ncc(C(=O)Nc2ccc(CN3CCN(C)CC3)c(C(F)(F)F)c2)cc1C#Cc1cnc2cccnn12`, the growth is -52.2% (active). In the case of `NNCCc1ccc(NC(=O)CCCc2ccc(/C=C/C(=O)NO)cc2)cc1`, the growth was 53.3%. Take `COc1cc2c(cc1-c1c(C)noc1C)ncc1nc(C3CCOCC3)n([C@H](C)COC(F)F)c12`: the growth is 33.6%.

`C=CC(=O)Nc1cccc(-c2nc(SC)nc(NCCc3ccc(OC)c(OC)c3)c2C#N)c1`: the growth is 65.6%.

The subject of a further test is UACC-257 melanoma. Described as above. As to conditions: 10 µM unless noted.
Take `N#CCCN=Nc1c(O)[nH]c2ccc([N+](=O)[O-])cc12`: the growth was 119%. `COc1cc(-c2ccc3c(c2)NC(=O)/C3=C\c2ccc[nH]2)ccc1O`: the growth was 39.3%. Still for that read-out and setting: the same measure for `C=C(C)[C@@H]1CC[C@]2(C(N)=O)CC[C@]3(C)[C@H](CC[C@@H]4[C@@]5(C)C/C(=C/c6ccco6)C(=O)C(C)(C)[C@@H]5CC[C@]43C)[C@@H]12`: 97.8%; for `O=C1Nc2c(ccc(Cl)c2Cl)/C1=C\c1cc(C(F)(F)F)cc(C(F)(F)F)c1`: 25%; for `COc1cc2c(cc1-c1c(C)noc1C)ncc1nc(C3CCOCC3)n([C@@H](C)COC(F)F)c12`: 36.7%.

`O=C1Nc2c(ccc(Cl)c2Cl)/C1=C\c1ccc(C(F)(F)F)cc1`: the growth is 97.5%.

As to `C[n+]1ccccc1/C=C/c1ccc2cccc(O)c2n1`, the growth was 97.5%.
